PubChem BioAssay (EPA / NIEHS)
Calls of active or inactive are those of the source. How the source made its calls: active means hit-call score of the fitted dose curve at least 0.9, where 1 is the maximum; inactive means score below 0.9.

Assays:
Details in all cases: mRNA level, 48 h; actives raise or lower the signal
[1] = read-out: Glutamate-cysteine ligase catalytic (GCLC), GCLC (gene 2729); assay: LTEA_HepaRG_GCLC: Life Technologies and Expression Analysis (LTEA) Assay for Glutamate-cysteine ligase catalytic (GCLC) using HepaRG (AID 2283498)
Procedure, shortened: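 HepaRG, 48 h exposure, 8-pt half-log series from 100 uM, 0.5% DMSO vehicle; TaqMan qRT-PCR for GCLC mRNA, housekeeping-normalized; bidirectional curve fit vs DMSO baseline.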

[2] = read-out: Glutamate-cysteine ligase regulatory (GCLM), GCLM (gene 2730); assay: LTEA_HepaRG_GCLM: Life Technologies and Expression Analysis (LTEA) Assay for Glutamate-cysteine ligase regulatory (GCLM) using HepaRG (AID 2283500)
Procedure, shortened: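 Endpoint is GCLM transcript level by qRT-PCR, normalized to three housekeeping genes, after 48 h chemical exposure of human HepaRG cells (0.5% DMSO vehicle, top 100 uM, half-log dilutions). Fitting was bidirectional relative to DMSO.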

[3] = read-out: Glutathione S-transferase M3 (GSTM3), GSTM3 (gene 2947); assay: LTEA_HepaRG_GSTM3: Life Technologies and Expression Analysis (LTEA) Assay for Glutathione S-transferase M3 (GSTM3) using HepaRG (AID 2283501)
Procedure, shortened: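 qRT-PCR read-out of GSTM3 transcript, normalized to three housekeeping genes, from human HepaRG cells after 48 h chemical exposure. Eight-point half-log series, top 100 uM, 0.5% DMSO vehicle; gain or loss fitted relative to DMSO baseline.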

[4] = read-out: Heat shock 70 kDa protein 1 (HSPA1A), gene 3303; assay: LTEA_HepaRG_HSPA1A: Life Technologies and Expression Analysis (LTEA) Assay for Heat shock 70 kDa protein 1 (HSPA1A) using HepaRG (AID 2283502)
Procedure, shortened: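 Cells were plated and cultured for 48 h, then switched to serum-free induction medium. Chemicals were added at eight half-log concentrations up to 100 uM for 48 h. RNA was then isolated and HSPA1A measured by qRT-PCR with bidirectional curve fitting against DMSO.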

[5] = read-out: Hypoxia-inducible factor 1-alpha (Homo sapiens) (UniProt Q16665); assay: LTEA_HepaRG_HIF1A: Life Technologies and Expression Analysis (LTEA) Assay for Hypoxia-inducible factor 1 (HIF1A) Trancription factor using HepaRG (AID 2283503)
Procedure, shortened: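 HIF1A transcript level read by qRT-PCR (ACTB, GAPDH, POLR2A normalization) after 48 h chemical exposure of HepaRG cultures. Eight half-log concentrations, top 100 uM, 0.5% DMSO vehicle, duplicates; bidirectional curve fit against DMSO baseline.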

[6] = read-out: 3-Hydroxy-3-Methylglutaryl-CoA Synthase 2 (HMGCS2), HMGCS2 (gene 3158); assay: LTEA_HepaRG_HMGCS2: Life Technologies and Expression Analysis (LTEA) Assay for 3-Hydroxy-3-Methylglutaryl-CoA Synthase 2 (HMGCS2) using HepaRG (AID 2283504)
Procedure, shortened: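 qRT-PCR read-out of HMGCS2 transcript, normalised to three housekeeping genes, in HepaRG cells after 48 h chemical exposure. Eight-point curves from 100 uM, half-log dilutions, 0.5% DMSO vehicle; gain or loss fitted relative to DMSO baseline.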

[7] = read-out: Insulin Like Growth Factor 1 (IGF1), IGF1 (gene 3479); assay: LTEA_HepaRG_IGF1: Life Technologies and Expression Analysis (LTEA) Assay for Insulin Like Growth Factor 1 (IGF1) using HepaRG (AID 2283506)
Procedure, shortened: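 Cells are thawed, plated and cultured 48 h, then exposed in duplicate to chemical (highest 100 uM, half-log steps, 0.5% DMSO) for another 48 h. Total RNA is analysed by Fluidigm qRT-PCR for IGF1 expression relative to vehicle.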

[8] = read-out: Intercellular Adhesion Molecule 1 (ICAM1), ICAM1 (gene 3383); assay: LTEA_HepaRG_ICAM1: Life Technologies and Expression Analysis (LTEA) Assay for Intercellular Adhesion Molecule 1 (ICAM1) using HepaRG (AID 2283507)
Procedure, shortened: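 HepaRG, 48 h exposure, 8-pt half-log series from 100 uM, 0.5% DMSO vehicle, duplicates. Readout: TaqMan qRT-PCR mRNA, housekeeping-normalized (ACTB/GAPDH/POLR2A). Bidirectional curve fit vs DMSO baseline.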

[9] = read-out: Insulin-like growth factor-binding protein 1 (IGFBP1), IGFBP1 (gene 3484); assay: LTEA_HepaRG_IGFBP1: Life Technologies and Expression Analysis (LTEA) Assay for Insulin-like growth factor-binding protein 1 (IGFBP1) using HepaRG (AID 2283508)
Procedure, shortened: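 qRT-PCR mRNA read-out (TaqMan, Fluidigm array), normalised to three housekeeping genes; HepaRG cells, 48 h exposure, 8-pt half-log series from 100 uM, 0.5% DMSO vehicle; bidirectional curve fit vs DMSO baseline.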

[10] = read-out: Interleukin 6 (IL6), IL6 (gene 3569); assay: LTEA_HepaRG_IL6: Life Technologies and Expression Analysis (LTEA) Assay for Interleukin 6 (IL6) using HepaRG (AID 2283509)
Procedure, shortened: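 qRT-PCR read-out of IL6 transcript, normalized to three housekeeping genes, after 48 h chemical exposure of HepaRG cells; 8-point half-log series, top 100 uM, 0.5% DMSO vehicle. Bidirectional curve fitting against DMSO baseline.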

[11] = read-out: Interleukin 6 Receptor (IL6R), IL6R (gene 3570); assay: LTEA_HepaRG_IL6R: Life Technologies and Expression Analysis (LTEA) Assay for Interleukin 6 Receptor (IL6R) using HepaRG (AID 2283510);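 on AC50: differentiated human HepaRG liver cells in serum-free induction medium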
Procedure, shortened: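 Cells were thawed, plated and cultured 48 h, then medium was changed to serum-free induction medium. Chemicals were added in duplicate (100 uM top, half-log steps, 0.5% DMSO) for 48 h. Lysates were analyzed by qRT-PCR for IL6R expression.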

[12] = read-out: Potassium channel subfamily K member 1 (KCNK1), KCNK1 (gene 3775); assay: LTEA_HepaRG_KCNK1: Life Technologies and Expression Analysis (LTEA) Assay for Potassium channel subfamily K member 1 (KCNK1) using HepaRG (AID 2283511)
Procedure, shortened: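 HepaRG, 48 h exposure, 8-pt half-log series top 100 uM, 0.5% DMSO vehicle, duplicates. Readout: KCNK1 transcript by qRT-PCR (Fluidigm array), housekeeping-normalized; bidirectional curve fit relative to DMSO baseline.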

[13] = read-out: Keratin 19 (KRT19), KRT19 (gene 3880); assay: LTEA_HepaRG_KRT19: Life Technologies and Expression Analysis (LTEA) Assay for Keratin 19 (KRT19) using HepaRG (AID 2283512)
Procedure, shortened: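 HepaRG, 48 h chemical exposure, 8-pt half-log CRC from 100 uM, 0.5% DMSO vehicle, duplicates. Readout: TaqMan qRT-PCR of KRT19 mRNA, housekeeping-normalized (ACTB/GAPDH/POLR2A). Bidirectional fit vs DMSO baseline.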

[14] = read-out: JUN Transcription Factor, JUN (gene 3725); assay: LTEA_HepaRG_JUN: Life Technologies and Expression Analysis (LTEA) Assay for JUN Transcription Factor using HepaRG (AID 2283513)
Procedure, shortened: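 Read-out is JUN transcript level by TaqMan qRT-PCR, normalized to ACTB, GAPDH and POLR2A, after 48 h chemical treatment of HepaRG cells. Concentration-response spanned eight half-log points up to 100 uM in 0.5% DMSO.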

[15] = read-out: Lipase C (LIPC), LIPC (gene 3990); assay: LTEA_HepaRG_LIPC: Life Technologies and Expression Analysis (LTEA) Assay for Lipase C (LIPC) using HepaRG (AID 2283514)
Procedure, shortened: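 HepaRG, 48 h exposure, 8-pt half-log series from 100 uM in 0.5% DMSO, duplicates. Readout: LIPC mRNA by Fluidigm qRT-PCR, housekeeping-normalized (ACTB/GAPDH/POLR2A). Gain or loss fitted bidirectionally against DMSO baseline.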

[16] = read-out: Lipoprotein lipase (LPL), LPL (gene 4023); assay: LTEA_HepaRG_LPL: Life Technologies and Expression Analysis (LTEA) Assay for Lipoprotein lipase (LPL) using HepaRG (AID 2283515)
Procedure, shortened: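 HepaRG, 48 h exposure, 8-pt half-log dilutions from 100 uM, 0.5% DMSO vehicle, duplicates; qRT-PCR (Fluidigm array) of LPL mRNA vs housekeeping genes; bidirectional curve fit relative to DMSO baseline.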

[17] = read-out: MicroRNA 122 (MIR122), gene 406906; assay: LTEA_HepaRG_MIR122: Life Technologies and Expression Analysis (LTEA) Assay for MicroRNA 122 (MIR122) using HepaRG (AID 2283516); further: the transcript read is the microRNA miR-122
Procedure, shortened: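 Human liver HepaRG cultures receive test chemicals for 48 h at eight half-log concentrations from 100 uM. Expression is quantified by qRT-PCR with ACTB/GAPDH/POLR2A normalization and fitted bidirectionally against 0.5% DMSO.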

[18] = read-out: HGF (gene 3082); assay: LTEA_HepaRG_HGF: Life Technologies and Expression Analysis (LTEA) Assay for Hepatocyte Growth Facto (HGF) using HepaRG (AID 2283505)
Procedure, shortened: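 HepaRG, 48 h dosing, 8-pt half-log series from 100 uM in 0.5% DMSO, duplicates. Readout: TaqMan qRT-PCR of HGF mRNA, housekeeping-normalized; bidirectional curve fit vs DMSO baseline.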

[19] = read-out: growth arrest and DNA damage 45 (GADD45G), GADD45G (gene 10912); assay: LTEA_HepaRG_GADD45G: Life Technologies and Expression Analysis (LTEA) Assay for growth arrest and DNA damage 45 (GADD45G) using HepaRG (AID 2283499)
Procedure, shortened: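 HepaRG, 48 h exposure, top 100 uM, half-log 8-point series, 0.5% DMSO vehicle, duplicates. Readout: GADD45G transcript by qRT-PCR (Fluidigm array), housekeeping-normalised (ACTB/GAPDH/POLR2A). Bidirectional curve fit vs DMSO baseline.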

Measured: AC50

Chain of Hypoxia-inducible factor 1-alpha (Homo sapiens) (Q16665 whole entry, looked up): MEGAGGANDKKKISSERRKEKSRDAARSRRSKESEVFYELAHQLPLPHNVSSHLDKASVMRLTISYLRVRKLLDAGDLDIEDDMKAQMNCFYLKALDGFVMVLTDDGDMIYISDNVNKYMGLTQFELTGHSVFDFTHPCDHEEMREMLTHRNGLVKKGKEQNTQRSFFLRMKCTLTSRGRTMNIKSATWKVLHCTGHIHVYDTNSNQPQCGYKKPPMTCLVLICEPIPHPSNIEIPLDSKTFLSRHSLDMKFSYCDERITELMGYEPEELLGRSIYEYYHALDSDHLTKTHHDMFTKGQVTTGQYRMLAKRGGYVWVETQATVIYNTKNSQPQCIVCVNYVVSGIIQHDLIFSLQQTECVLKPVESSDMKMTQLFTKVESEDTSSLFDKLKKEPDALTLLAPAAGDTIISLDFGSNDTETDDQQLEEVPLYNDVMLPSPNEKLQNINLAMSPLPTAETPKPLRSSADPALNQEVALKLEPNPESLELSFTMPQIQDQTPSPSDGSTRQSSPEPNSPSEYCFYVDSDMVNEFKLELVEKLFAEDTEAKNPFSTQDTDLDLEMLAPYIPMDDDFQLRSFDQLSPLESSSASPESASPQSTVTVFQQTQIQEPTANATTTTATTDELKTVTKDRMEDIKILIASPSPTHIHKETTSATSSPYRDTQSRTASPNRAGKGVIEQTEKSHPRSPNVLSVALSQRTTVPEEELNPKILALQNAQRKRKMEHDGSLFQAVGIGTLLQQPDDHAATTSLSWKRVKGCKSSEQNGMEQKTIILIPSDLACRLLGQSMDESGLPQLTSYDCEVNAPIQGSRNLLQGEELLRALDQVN

C1CCC(SSC2CCCCC2)CC1
not listed: [18] | [19]
inactive: all other assays above

COc1ccc(S(=O)(=O)N2C(=O)[C@@](c3ccccc3OC)(N3C[C@H](O)C[C@H]3C(=O)N(C)C)c3cc(Cl)ccc32)c(OC)c1
inactive: [13] | [14]
active: [1] 13 µM | [2] 78.6 µM | [3] 19.5 µM | [4] 83 µM | [5] 69.1 µM | [6] 15.8 µM | [18] 85.5 µM | [7] 81.9 µM | [8] 21.6 µM | [9] 37.2 µM | [10] 58.2 µM | [11] 13.2 µM | [12] 50 µM | [15] 15.8 µM | [16] 12.1 µM | [17] 50 µM

Cc1ccc(N(C)C)cc1
not listed: [17] | [18]
inactive: all other assays above

Cc1nc(-c2ccc3c(c2)CCN(CCC2CCC(NC(=O)/C=C/c4ccc(F)cc4)CC2)CC3)no1 (stereo not given)
not listed: [19]
inactive: all other assays above
